In PubChem BioAssay (NCI) one finds growth data, which are given here for eight molecules.

Test systems include NCI-H23 lung; NCI-H226 lung; NCI-H322M lung; HOP-62 NSCLC; NCI-H460 lung; HOP-92 NSCLC; NCI-H522 lung; A549/ATCC NSCLC; 786-0 renal; COLO 205 colon; DU-145 prostate; K-562 leukemia; MALME-3M melanoma; MDA-MB-231 breast; RXF 393 renal; SF-268 CNS; SF-295 CNS; SF-539 CNS; UACC-257 melanoma; M14 melanoma.
Common to all, as to assay: NCI-60 one-dose screen, 48 h (100 = growth as untreated, 0 = no growth, -100 = all killed)
Holding throughout (settings): 10 µM unless noted

Structures are written as SMILES. This is part of a sample that, as a whole, favours compounds with a hit. Of some 83,000 tested, about 20% had one in any assay.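 Method: cells in 96-well plates; compound added at one concentration; 48 h incubation; percent growth measured; values under 10 scored active.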 Unmarked numbers belong to inactive results. Activity calls are given as the source filed them.

As for `CN(C)CCn1c(=O)c2c3cc4c(cc3n(CCN(C)C)c2c2ccc(Cl)cc21)OCO4`, the growth is 36.9% in the assay with NCI-H23 lung; 55% in the assay with NCI-H226 lung; 49.1% in the assay on NCI-H322M lung; 26.3% in the assay on HOP-62 NSCLC; 12.7% with NCI-H460 lung; 65.9% in the assay on HOP-92 NSCLC. In addition, the growth in the assay on NCI-H522 lung is 44.5%; in the assay with A549/ATCC NSCLC, 31.7%; in the assay on 786-0 renal it was 61.1%; in the assay with COLO 205 colon, 27%; in the assay with DU-145 prostate it was 60.6%; with K-562 leukemia it was -17.8% (active). Moreover, the growth in the assay with MALME-3M melanoma was 78.7%; in the assay with MDA-MB-231 breast, 31.6%; with RXF 393 renal, 57.9%; in the assay with SF-268 CNS it was 32%; in the assay on SF-295 CNS, 32.5%; in the assay with SF-539 CNS, 69.9%. The growth in the assay with UACC-257 melanoma is 71.6%; in the assay with M14 melanoma it was 50.5%.
On to `Cc1[nH]c(/C=C2\C(=O)Nc3ccc(F)cc32)c(C)c1C(=O)NC[C@H](O)CN1CCOCC1`, for which the growth in the assay with NCI-H23 lung was 27.1%; in the assay with NCI-H226 lung, 47.8%; in the assay with NCI-H322M lung it was 26.2%; in the assay with HOP-62 NSCLC, 25.7%; in the assay on NCI-H460 lung, 19%; in the assay on HOP-92 NSCLC, 14.5%. Further, the growth was 45.4% in the assay on NCI-H522 lung; 27.4% with A549/ATCC NSCLC; 35.6% with 786-0 renal; -8.22% (active) in the assay on COLO 205 colon; 31.3% in the assay with DU-145 prostate; 24% in the assay on K-562 leukemia. Also, the growth in the assay with MALME-3M melanoma is -7.48% (active); in the assay with MDA-MB-231 breast it was 29.8%; in the assay with RXF 393 renal it was -17.1% (active); in the assay on SF-268 CNS, 40.9%; in the assay with SF-295 CNS, 64%; in the assay with SF-539 CNS, 28%. Further, the growth in the assay on UACC-257 melanoma is 42.3%; in the assay with M14 melanoma, 7.61% (active).
On to `CO[C@@H](C(=O)N1Cc2[nH]nc(NC(=O)c3ccc(N4CCN(C)CC4)cc3)c2C1)c1ccccc1`, for which the growth in the assay with NCI-H23 lung is 36.8%; in the assay on NCI-H226 lung it was 37.3%; in the assay with NCI-H322M lung, -0.392% (active); in the assay with HOP-62 NSCLC it was -6.89% (active); with NCI-H460 lung it was 4.44% (active); in the assay with HOP-92 NSCLC, -63.8% (active). Further, the growth was 12.6% in the assay with NCI-H522 lung; 19.1% with A549/ATCC NSCLC; 10.7% with 786-0 renal; -88.2% (active) in the assay with COLO 205 colon; 17.6% in the assay with DU-145 prostate; 6.59% (active) with K-562 leukemia. Besides, the growth with MALME-3M melanoma is 48.6%; with MDA-MB-231 breast it was 9.92% (active); in the assay on RXF 393 renal, -36.4% (active); with SF-268 CNS, 1.17% (active); in the assay on SF-295 CNS it was 31.7%; with SF-539 CNS it was -4.34% (active). The values for the growth with UACC-257 melanoma and in the assay with M14 melanoma were 14.2% and 35.8%, respectively.
`C/C(=C(/c1ccc(Cl)cc1)c1ccc(OCCN2CCCCC2)cc1)c1ccccc1`: the growth is 76.3% with NCI-H23 lung; 98.7% in the assay on NCI-H226 lung; 91.4% in the assay on NCI-H322M lung; 68.8% in the assay on HOP-62 NSCLC; 74.4% in the assay on NCI-H460 lung; 83.6% with HOP-92 NSCLC. In addition, the growth was 81.4% in the assay with NCI-H522 lung; 57.2% in the assay with A549/ATCC NSCLC; 75.6% with 786-0 renal; 11.8% in the assay with COLO 205 colon; 97.6% in the assay with DU-145 prostate; 13.2% in the assay on K-562 leukemia. The growth is 76.9% with MALME-3M melanoma; 80.2% in the assay on MDA-MB-231 breast; 84.7% with RXF 393 renal; 90.5% with SF-268 CNS; 83.8% in the assay with SF-295 CNS; 69.6% in the assay with SF-539 CNS. The growth in the assay with UACC-257 melanoma is 80.3%; with M14 melanoma, 67.1%.
Consider `CSc1nc2ncncc2[nH]1`, for which the growth in the assay with NCI-H23 lung was 101%; in the assay on NCI-H226 lung, 92.5%; with NCI-H322M lung, 102%; with HOP-62 NSCLC, 82.5%; in the assay with NCI-H460 lung, 110%; in the assay with HOP-92 NSCLC, 153%. Also, the growth in the assay with NCI-H522 lung is 101%; with A549/ATCC NSCLC it was 103%; in the assay on 786-0 renal it was 93.9%; in the assay on COLO 205 colon, 120%; in the assay on DU-145 prostate, 112%; with K-562 leukemia, 93.9%. The growth in the assay with MALME-3M melanoma was 111%; in the assay on MDA-MB-231 breast, 99.3%; in the assay on RXF 393 renal, 45.4%; with SF-268 CNS it was 105%; with SF-295 CNS, 81%; in the assay with SF-539 CNS, 89.6%. In addition, the growth in the assay on UACC-257 melanoma was 114%; in the assay with M14 melanoma it was 90.7%.
As for `Cc1ccc(-n2nc(C(C)(C)C)cc2NC(=O)NCc2cc(F)ccc2Oc2ccc3c(cnn3CCO)c2)cc1`, the growth is 20.8% with NCI-H23 lung; 21.1% in the assay with NCI-H226 lung; 21.6% with NCI-H322M lung; 26.1% in the assay on HOP-62 NSCLC; 25.8% in the assay with NCI-H460 lung; 19.5% in the assay on HOP-92 NSCLC. Moreover, the growth is 4.27% (active) in the assay with NCI-H522 lung; 19.4% in the assay on A549/ATCC NSCLC; 29.1% in the assay with 786-0 renal; -13% (active) in the assay with COLO 205 colon; 42.4% with DU-145 prostate; 3.71% (active) in the assay on K-562 leukemia. Also, the growth was -6.23% (active) in the assay on MALME-3M melanoma; 14.1% in the assay with MDA-MB-231 breast; -10.3% (active) in the assay on RXF 393 renal; 34.8% in the assay on SF-268 CNS; 26.9% in the assay with SF-295 CNS; 21.7% in the assay with SF-539 CNS. In addition, the growth in the assay with UACC-257 melanoma is -11.2% (active); with M14 melanoma, 9.06% (active).
Turning to `CCN1CCN(Cc2ccc(NC(=O)Nc3nc(-c4cc(OC)c(OC)c(OC)c4)cs3)cc2C(F)(F)F)CC1`, the growth in the assay on NCI-H23 lung is 37.6%; in the assay on NCI-H226 lung, 56.8%; in the assay on NCI-H322M lung it was 63%; in the assay on HOP-62 NSCLC it was 49.9%; in the assay on NCI-H460 lung, -1.08% (active); in the assay on HOP-92 NSCLC it was 54.4%. Moreover, the growth with NCI-H522 lung is 55.9%; with A549/ATCC NSCLC, 26.1%; with 786-0 renal it was -50.9% (active); in the assay with COLO 205 colon, -68.4% (active); in the assay with DU-145 prostate it was 38.7%; in the assay with K-562 leukemia, -9.87% (active). For the same molecule, the growth with MALME-3M melanoma is -49.8% (active); in the assay on MDA-MB-231 breast, -13.8% (active); in the assay with RXF 393 renal, 22.6%; in the assay on SF-268 CNS it was 34.8%; in the assay on SF-295 CNS, -38% (active); in the assay on SF-539 CNS it was -6.61% (active). The growth is -13.1% (active) with UACC-257 melanoma and -78.6% (active) with M14 melanoma.
On to `N[C@@H]1CCCN(c2c(/C=C3\SC(=O)NC3=O)cccc2-c2ccccc2)C1`, for which the growth in the assay on NCI-H23 lung was 66%; in the assay with NCI-H226 lung it was 59.1%; in the assay with NCI-H322M lung it was 64.3%; with HOP-62 NSCLC it was 1.79% (active); in the assay with NCI-H460 lung, 75.9%; in the assay on HOP-92 NSCLC it was 27.9%. Besides, the growth in the assay on NCI-H522 lung was 49.7%; in the assay with A549/ATCC NSCLC, 52.6%; with 786-0 renal, 82.8%; with COLO 205 colon, 45.4%; in the assay on DU-145 prostate it was 70.4%; with K-562 leukemia it was 33.1%. In addition, the growth is 55.6% in the assay on MALME-3M melanoma; 55.8% with MDA-MB-231 breast; 54.6% with RXF 393 renal; 43% with SF-268 CNS; 5.44% (active) with SF-295 CNS; -24.7% (active) in the assay on SF-539 CNS. The growth in the assay on UACC-257 melanoma was 44.7%; in the assay on M14 melanoma, 54.3%.
